The sample as a whole holds a higher share of hits than the screen did.
KDM5B inhibitor – inhibitors of human KDM5B histone demethylase; Q9UGL1; KDM5B demethylase, FDH-coupled NADH fluorescence (FDH is formaldehyde dehydrogenase); Potency, µM (highest dose often 57.7 µM), actives largely listed as inhibitors; 220,000 tested, 2.6% active; active means well fitted inhibition curve with a large enough effect; further: 0% is about no effect; nearly all actives have a fitted effect of over 70% in size
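KDM5BΔAP (200 nM final) in 50 mM HEPES pH 7.5, 0.01% Tween-20 was preincubated 10 min at RT with compound over a concentration range. Substrate mix (H3K4me3 12.5 µM, α-KG 25 µM, Fe²⁺, ascorbate, NAD⁺, FDH) was added, and NADH fluorescence change over 30 min gave dose-response curves.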
* marks the source's active call; other numbers are inactive results. Potency means the concentration at half of the fitted maximal effect.

O=C(Nc1ccc(Oc2ccccc2)cc1)c1cc(=O)[nH]c2ccccc12 was read as KDM5B inhibitor inactive.
Screening COc1ccccc1-c1nnc2sc(-c3ccc4ccccc4n3)nn12 returned KDM5B inhibitor inactive.
Screening NS(=O)(=O)c1ccc(F)c(C(=O)O)c1 returned KDM5B inhibitor inactive.
Screening C=CCNC(=O)NC(=O)CN1CCC(C(=O)N(C)C(C)C)CC1 returned KDM5B inhibitor inactive.
COc1ccc(-c2cc(N3CCC(NC(=O)CCc4cccc(OC)c4)CC3)n[nH]2)cc1 was read as KDM5B inhibitor inactive.
For CC(C)CNc1nc(C(=O)Nc2ccc3cc[nH]c3c2)cs1 the results were KDM5B inhibitor inactive.
`Cc1ncc(-c2ccc(S(=O)(=O)Nc3ccccc3)cc2)o1` gave KDM5B inhibitor inactive.
For COCCOc1ccc2c(n1)CCN(C(=O)COc1ccccc1)C2 the results were KDM5B inhibitor inactive.
Oc1cccc(-c2cnc3n[nH]c(-c4ccccc4)c3n2)c1 was read as KDM5B inhibitor inactive.
Screening CS(=O)(=O)Nc1ccc(C2(C(=O)N3CCN(c4ccccn4)CC3)CCCCC2)cc1 returned KDM5B inhibitor 22µM*.
`COCCn1c(-c2cc(Cl)ccc2OC)n[nH]c1=S` gave KDM5B inhibitor inactive.
For Cc1ccc(S(=O)(=O)N2CCCC(CCC(=O)N3CCCCC3)C2)cc1 (centres undefined) the results were KDM5B inhibitor inactive.
For Cc1ccnc(NC(=O)C2c3ccccc3C(=O)N(CC(C)C)C23CCCC3)c1 (centres undefined) the results were KDM5B inhibitor 22µM*.
`COc1cc(C(=O)Nc2cc(Cl)ccc2O)ccc1OC(C)=O` gave KDM5B inhibitor inactive.
`O=C(c1ccc(Cl)cc1)N1CCC2(CC1)C(=O)NCN2CCc1ccccc1` gave KDM5B inhibitor inactive.
`COC(=O)c1ccc(CO/N=C/c2ccc(Cl)cc2Cl)cc1` gave KDM5B inhibitor inactive.
Cc1ccc2c(c1)N(C(=O)Nc1ccc(Br)cc1F)CC(C)O2 (centres undefined) was read as KDM5B inhibitor inactive.
CC(C)Oc1ccc(/C(O)=C2\C(=O)C(=O)N(c3nccs3)C2c2ccc(C(C)C)cc2)cc1 (centres undefined) was read as KDM5B inhibitor inactive.
For N#C/C(=C/c1ccc(-c2ccc(Cl)cc2)o1)C(=O)NC1CC1 the results were KDM5B inhibitor inactive.
Cc1ccc(C)c(/C(O)=C2\C(=O)C(=O)N(c3nnc(C)s3)C2c2ccccc2)c1 (centres undefined) was read as KDM5B inhibitor inactive.
Screening CC(C)[C@H](NC(=O)c1ccccc1F)C(=O)Nc1cccc(S(=O)(=O)N2CCCCC2)c1 returned KDM5B inhibitor inactive.
For C=CC[C@H]1CC(C)=C[C@H](CC=C)N1Cc1ccc(CN(C)S(C)(=O)=O)o1 the results were KDM5B inhibitor 14µM*.
O=C(O)CCC(=O)N[C@H]1CCN2C(=O)c3cc(-c4ccc(Cl)cc4)ccc3NC(=O)[C@H]12 was read as KDM5B inhibitor 32µM*.
Screening O=C(Cc1c[nH]c(=O)[nH]c1=O)NCc1cccnc1Oc1ccccc1F returned KDM5B inhibitor inactive.
`Cc1ccc(-c2ccc(C=O)cc2)cc1Cl` gave KDM5B inhibitor 50µM*.
`CCN1CCN(C(c2cccs2)c2c(NC(=O)c3ccccc3)sc(C)c2C)CC1` (centres undefined) gave KDM5B inhibitor inactive.
CN(C)C(=O)c1ccccc1NS(=O)(=O)c1ccc(Cl)cc1 was read as KDM5B inhibitor inactive.
Screening O=C(O)CCc1ccsc1 returned KDM5B inhibitor inactive.
Screening Cc1cccc(CSc2nnc(CCCOc3ccc(Cl)cc3Cl)n2C)c1 returned KDM5B inhibitor inactive.
COc1cccc(-c2ccc(NC(=O)C3CCCN(C(=O)CC(F)(F)F)C3)cc2)c1 (centres undefined) was read as KDM5B inhibitor inactive.
`COc1ccc(NC2CCCN(C(=O)COc3ccc(C)cc3)C2)cc1` (centres undefined) gave KDM5B inhibitor inactive.
Screening O=C(Nc1ccc2cn[nH]c2c1)c1ccc2c(c1)OCCN(c1ccccc1)C2 returned KDM5B inhibitor 32µM*.
`COc1ccc(OC)c(NC(=O)Cn2ccc3cc(OC)ccc32)c1` gave KDM5B inhibitor inactive.
Fc1ccc(-c2nnc3ccc(NCCc4ccccn4)nn23)nc1 was read as KDM5B inhibitor 40µM*.
For O=C(OCc1nnnn1-c1ccccc1)C1(c2ccc(Cl)cc2)CCC1 the results were KDM5B inhibitor inactive.
For O=C1NC2(CCCN(C(=O)c3ccccn3)C2)Oc2ccccc21 (centres undefined) the results were KDM5B inhibitor inactive.
`c1ccc(CN2CCNc3cnc(Nc4ccncn4)cc3C2)cc1` gave KDM5B inhibitor inactive.
Cc1ccc(/C=C(/C#N)S(C)(=O)=O)c(C)c1 was read as KDM5B inhibitor inactive.

Source: PubChem BioAssay
